High-throughput results (PubChem BioAssay)
DT40 TDP1 CPT = DT40-hTDP1 cell growth loss with CPT; chicken DT40 Tdp1-/-;hTDP1 cells + 20 nM CPT, ATP luminescence, 48 h; Potency, µM (top dose mostly 46.2 µM), actives largely listed as inhibitors; 420,000 tested, 12% active; also: nearly all actives have a fitted effect of over 55% in size
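Chicken DT40 Tdp1-/- cells stably complemented with human TDP1 were seeded at 400 cells/well in medium containing 20 nM camptothecin, exposed to pin-transferred compounds, and grown at 37 °C for at least 48 hr. Viability was read as ATP luminescence.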
TDP1 cell noCPT = qHTS for Inhibitors of human tyrosyl-DNA phosphodiesterase 1 (TDP1): qHTS in cells in absence of CPT | DT40 Tdp1-/- hTDP1 cells, no CPT, ATP luminescence, 48 h | Potency, µM (doses to about 46.2 µM), hits mostly inhibitors | 420,000 tested, 15% active | AID 686978, 2013; also: nearly all actives have a fitted effect of over 55% in size
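Cells were dispensed at 400 per well, compounds added by pin tool, plates incubated ≥48 hr at 37 °C, then CellTiter-Glo added for 30 min at room temperature before luminescence reading. Line: DT40 Tdp1-/- complemented with hTDP1; camptothecin omitted.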
IL1B secr inh = blocks inflammasome-driven IL-1 beta release. THP-1 LPS/ATP IL-1B secretion, AlphaLISA, 16 h; hits give low values. activity change, % at 57.5 µM. 360,000 tested, 4.7% active. AID 743279; in the data active = activity change below about -50%; inconclusive = mostly about -30% to -49%
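Secreted IL-1B measured by AlphaLISA bead assay after 16 h compound exposure of THP-1 cells; compounds (final up to 57.5 uM) added 1 h before LPS (250 ng/mL) and ATP (1.25 mM) stimulation; lower signal means less secretion.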
Chronic BCR inh = blocks chronic active B-cell receptor signaling; ABC-DLBCL IkBa-CBG/CBR reporter, luminescence ratio, 4 h; Potency, µM (doses to about 46.1 µM), usual class: inhibitors; 340,000 tested, 0.05% active; AID 493014; active = well fitted inhibition curve with a large enough effect in the signal ratio, with a control signal flat, not every such curve was filed as active; inconclusive = small, poorly fitted or top-dose-only effect, or effect the other way, or a change in a side signal; the % refers to the signal ratio
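TMD8 human ABC-DLBCL cells with doxycycline-inducible IκBα–green luciferase fusion and unfused red luciferase, in 0.5% FBS medium; compounds up to 46 uM, 4 h at 37C. Green/red luminescence ratio, filter-overlap corrected, fitted to concentration-response curves.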
MCF10A rereplic = inducers of DNA re-replication in MCF 10A breast cells | 350,000 tested, 2.9% active | MCF 10A DNA re-replication, Hoechst nuclear intensity, 48 h | AID 624296 | Potency, µM (top dose mostly 46.1 µM), hits mostly activators; also: nearly all actives have a fitted effect of over 50% in size
SW480 rereplic = induces DNA re-replication in SW480 colon adenocarcinoma cells; SW480 DNA re-replication, Hoechst DNA content imaging, 48 h; Potency, µM (series often up to 46.1 µM), actives largely listed as activators; 340,000 tested, 1.8% active; also: nearly all actives have a fitted effect of over 55% in size
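Hoechst fluorescence of nuclei (405 nm excitation, 500-530 nm emission) measured by plate-scanning imager after 48 hr compound exposure at 37 C; re-replication scored as increased number of nuclei with elevated intensity.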
A number is an active result; - = inactive; ? = inconclusive; . = not tested or not shown; [ ] = dose if it differs, or a comment. Most compounds without a hit are left out; they make up all but 19% or so of the library. Unless noted, calls follow the shape of the dose curve; as a rule, active = well fitted curve in the direction sought with a large enough effect; inconclusive = small, poorly fitted or top-dose-only effect, or another doubt; inactive = no such curve, though single readings can be large; an effect the other way counts as inactive or inconclusive.

SMILES	DT40 TDP1 CPT	TDP1 cell noCPT	IL1B secr inh	Chronic BCR inh	MCF10A rereplic	SW480 rereplic
O=C(Nc1cccc(-n2cnnn2)c1)c1ccc(OC(F)(F)F)cc1	-	-	-	?	-	-
Cc1ccc2nc(N3CC(=O)Nc4ccccc43)nc(-c3ccccc3)c2c1	?	?	-	-	3.3µM	18µM
CCN(Cc1ccc2c(c1)OCO2)C(=O)/C=C/c1cccc(Br)c1	-	?	-	-	?	-
CCn1c(-c2ccccc2)c(C(=O)CCl)c2ccccc21	3.7µM	2.6µM	-108	?	23µM	?
COc1ccc(S(=O)(=O)NCc2ccncc2)cc1NC(=O)c1ccccc1F	?	-	-	-	-	-
COc1cc2nc(N3CCN(C)CC3)nc(NC3CC3)c2cc1OC	11µM	10µM	.	.	.	.
CC(=O)N/N=C/c1ccc([N+](=O)[O-])o1	?	21.1µM	.	.	?	-
CC(C)N(C)c1ncnc2c1ncn2[C@H]1CN(Cc2ccc3c(c2)OCO3)C[C@@H](CO)O1	-	?	-	.	.	.
O=C(CN1C(=O)C2(SCC(=O)N2c2cccc(Cl)c2)c2ccccc21)NC1CCCCC1 (centres undefined)	16µM	18µM	.	.	.	.
CCCCNC(=O)c1ccc(Cn2c(=S)[nH]c3c([nH]c4ccc(OC)cc43)c2=O)cc1	-	?	-	-	16.4µM	?
CN(C(=O)CCNC(=O)Cn1cnc2ccccc2c1=O)c1ccccc1F	-	-	-	-	-	-
Cc1noc(C)c1/C=N/Nc1ccccn1	-	-	-70.5	-	-	-
COc1ccc(CCNC(=O)/C=C/c2ccco2)cc1OC	-	-	-	-	-	-
CC(C)CC(O)(c1ccccc1)C(CN1CCOCC1)c1ccccc1 (centres undefined)	?	21µM	-	-	-	-
Cc1c(C)n(C(=O)CN2CCN(c3ccccn3)CC2)c2ccccc12	?	11.6µM	-	-	?	-
CCCCOc1ccc(C(=O)N(CC)CC(=O)NCc2cccs2)cc1	?	?	-	-	?	-
CCn1c(SCc2ccc(C(=O)Nc3nccs3)cc2)nnc1-c1ccc(N)cc1	-	?	-	?	-	-
O=C(CCC1CCCCC1)NCc1cccs1	-	-	-	?	-	-
CC(C)CCNC(=O)C(CC(C)C)N(Cc1ccc2c(c1)OCO2)C(=O)c1snc(C(N)=O)c1N (centres undefined)	-	?	-57	-	?	-
CC(Oc1cccc(Cl)c1)C(=O)Nc1ccc(S(=O)(=O)N(C)C2CCN(C)CC2)cc1 (centres undefined)	?	?	-57	-	?	-
COc1cc(OC)c2c(c1)C(=O)OC2OC (centres undefined)	-	-	-	-	-	-
O=C1Cc2cc([N+](=O)[O-])ccc2N1c1c(Cl)cccc1Cl	-	-	-	-	-	-
COc1ccc(NS(=O)(=O)c2cc(C)ccc2OC)cc1OC	-	-	-	?	-	-
CS(=O)(=O)c1ncc(Cl)c(C(=O)Nc2c(C(=O)c3ccc(Cl)cc3)oc3ccccc23)n1	?	-	.	.	.	.
COc1cccc(CNC(C)(C)CO)c1OCc1ccc(Cl)cc1	-	?	-57.1	-	-	-
SMILES	DT40 TDP1 CPT	TDP1 cell noCPT	IL1B secr inh	Chronic BCR inh	MCF10A rereplic	SW480 rereplic
CCOC(=O)c1cc(Cl)c2c(ccc3ccccc32)n1	-	-	-	.	.	.
CC(Oc1ccccc1F)C(=O)NCC1(N2CCOCC2)CCCCC1 (centres undefined)	?	18.4µM	.	.	.	.
CCOc1cc(N2CCOCC2)c(OCC)cc1NC(=O)c1ccc(OC)c(S(=O)(=O)N2CCOCC2)c1	-	?	-	?	-	-
COc1cc2ccc3c(CCN(C)C)cc(OC)c(OC)c3c2cc1OC	-	?	?	-	-	-
COc1ccc(NC(=O)C2=C(C)Nc3ncnn3C2c2ccc[nH]2)cc1 (centres undefined)	-	-	.	.	.	.
COc1ccc(-c2csc(NC(=O)COC(=O)C3=COCCO3)n2)cc1	-	-	-	-	-	-
O=C(c1cccs1)N1CCC(c2nc3c(nnn3Cc3c(Cl)cccc3Cl)c(=O)[nH]2)CC1	-	?	-	-	-	-
N#Cc1ccc(COc2ccc(CCO)cc2-n2nc3ccccc3n2)cc1	?	16µM	-	-	-	-
Cc1ccc(NC(=O)COc2coc(CN3CCc4ccccc43)cc2=O)c(C)c1	?	14.6µM	-	-	-	-
Cc1nnc(NC(=O)C2CCCO2)s1 (centres undefined)	-	-	-	-	-	-
COC(=O)c1ccc2nc(-c3ccc(C)cc3)c(Cc3cccc(F)c3)n2c1	21µM	21µM	-	.	.	.
COc1ccc(C2(CNC(=O)c3ccccc3[N+](=O)[O-])CCOCC2)cc1	-	-	-	?	-	-
CCOc1ccccc1NC(=O)c1cccc2c1C(=O)N(C1CCCCC1)C2	?	13µM	?	-	-	-
Cc1c(-c2ccccc2)n(-c2ccc(Cl)cc2)c2nc3c(c(=O)n(C)c(=O)n3C)n12	-	-	.	-	.	.
COc1cc(/C=N/Nc2nc3ccccc3[nH]2)ccc1O	6.5µM	4.6µM	-105	?	-	-
Cc1cc(C(=O)CN2CCN(CC(=O)Nc3cccc(F)c3)CC2)c(C)n1C1CC1	-	-	-	?	-	-
Cc1cc(N2CCN(CC(O)C(F)(F)F)CC2)c2ccccc2n1 (centres undefined)	?	-	-	-	-	-
COc1ccc(CN2CCOc3ccc(C(O)c4cccnc4)cc3C2)c(OC)c1OC (centres undefined)	-[9.04 µM]	-	.	.	.	.
COC(=O)c1ccc2nc(-c3cccc(Cl)c3)c(CC3CCCCC3)n2c1	-	-	-	.	.	.
CC(C)(C)C(=O)Nc1sc2c(c1C#N)CCN(Cc1ccccc1)C2	?	23µM	-	-	-	-
CC(C)C[C@H](NC(=O)N1CCn2c1nc1ccccc12)C(=O)NCCc1ccccc1	?	?	-50.6	?	-	-
CC(C)c1cc(CNC(=O)c2cc(COc3cncc(Cl)c3)on2)on1	?	18.4µM	-	-	-	-
